The source made the active and inactive calls.
How the values were obtained:
[1] = optical density shifts of acrAB sulA E. coli – strain DRC41, OD650, 48 h, E. coli filamentation inducer project, primary screen (AID 1152); conditions: higher = more signal, called active from +8 up or from −8 down;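 note: E. coli MC1000 strain DRC41 lacking acrAB efflux pump and sulA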
[2] = probe aLefty1 binding on compound microarray – biochemical, small-molecule microarray, 635/667 nm fluorescence, primary screen (AID 1153); conditions: higher = more signal;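 note: score merges spot fluorescence with signal-to-noise ratio from the scanned slide images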
[3] = plasmodial surface anion channel blockers, osmotic lysis – cell-based, P. falciparum Indochina, OD700, 1 h, primary screen (AID 1154); conditions: P. falciparum Indochina infected RBC osmotic lysis, higher = more signal, called active from +8 up or from −8 down
[4] = plasmodial surface anion channel blockers, osmotic lysis – cell-based, P. falciparum Indochina, OD700, 2 h, primary screen (AID 1155);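 note: lysis reports solute entry through the parasite surface anion channel PSAC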; conditions: P. falciparum Indochina infected erythrocytes, higher = more signal, called active from +8 up or from −8 down
[5] = changes in parasitized red cell lysis, either direction – P. falciparum Indochina, OD700, 3 h, PSAC antagonist project, primary screen (AID 1156); conditions: P. falciparum-infected erythrocytes, osmotic lysis, higher = more signal, called active from +8 up or from −8 down
[6] = plasmodial surface anion channel blockers, osmotic lysis – cell-based, P. falciparum Indochina, OD700, 18 h, primary screen (AID 1157); conditions: P. falciparum Indochina infected erythrocytes, osmotic lysis OD700, 18 h; higher = more signal, called active from +8 up or from −8 down
[7] = S6 kinase pathway phospho-S6 level changes – cell-based, A549, cytoblot, luminescence, serum-stimulated, primary screen (AID 1158); conditions: 5 h, higher = more signal;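 note: serum-stimulated A549 lung adenocarcinoma cells; signal is phosphorylated S6 detected by cytoblot immunostaining with HRP secondary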
[8] = biological target: NADPH oxidase 2 (Homo sapiens) (UniProt P04839); assay: compounds shifting NOX2 Amplex Red fluorescence – cell-based, HEK293-NOX2, PMA-stimulated, NOX inhibitor project, primary screen (AID 1159); conditions: 45 min, higher = more signal, called active from +8 up or from −8 down; note: test concentration not given here
NADPH oxidase 2 (Homo sapiens), sequence (P04839 whole entry, looked up): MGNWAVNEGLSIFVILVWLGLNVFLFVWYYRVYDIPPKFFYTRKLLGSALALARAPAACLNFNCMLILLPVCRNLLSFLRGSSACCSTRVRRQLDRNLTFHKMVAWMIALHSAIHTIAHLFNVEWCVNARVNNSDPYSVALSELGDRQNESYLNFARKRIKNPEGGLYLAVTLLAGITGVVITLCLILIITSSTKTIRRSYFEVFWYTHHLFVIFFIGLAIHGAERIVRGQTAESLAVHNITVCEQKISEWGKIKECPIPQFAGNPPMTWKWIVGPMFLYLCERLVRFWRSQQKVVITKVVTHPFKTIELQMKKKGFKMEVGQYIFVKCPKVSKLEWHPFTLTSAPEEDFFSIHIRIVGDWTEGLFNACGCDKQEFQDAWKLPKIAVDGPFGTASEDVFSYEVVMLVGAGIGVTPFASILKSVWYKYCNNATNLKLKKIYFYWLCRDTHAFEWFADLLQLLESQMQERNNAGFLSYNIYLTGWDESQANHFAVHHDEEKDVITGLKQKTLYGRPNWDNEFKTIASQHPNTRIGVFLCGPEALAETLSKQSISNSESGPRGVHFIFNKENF

[9] = biological target: NADPH oxidase 4 (Homo sapiens) (UniProt Q9NPH5); assay: compounds shifting NOX4 Amplex Red fluorescence – cell-based, HEK293-NOX4, tetracycline-induced, NOX inhibitor project, primary screen (AID 1160); conditions: HEK293-NOX4, Amplex Red H2O2 fluorescence, 45 min; higher = more signal, called active from +8 up or from −8 down
NADPH oxidase 4 (Homo sapiens), sequence (Q9NPH5 whole entry, looked up): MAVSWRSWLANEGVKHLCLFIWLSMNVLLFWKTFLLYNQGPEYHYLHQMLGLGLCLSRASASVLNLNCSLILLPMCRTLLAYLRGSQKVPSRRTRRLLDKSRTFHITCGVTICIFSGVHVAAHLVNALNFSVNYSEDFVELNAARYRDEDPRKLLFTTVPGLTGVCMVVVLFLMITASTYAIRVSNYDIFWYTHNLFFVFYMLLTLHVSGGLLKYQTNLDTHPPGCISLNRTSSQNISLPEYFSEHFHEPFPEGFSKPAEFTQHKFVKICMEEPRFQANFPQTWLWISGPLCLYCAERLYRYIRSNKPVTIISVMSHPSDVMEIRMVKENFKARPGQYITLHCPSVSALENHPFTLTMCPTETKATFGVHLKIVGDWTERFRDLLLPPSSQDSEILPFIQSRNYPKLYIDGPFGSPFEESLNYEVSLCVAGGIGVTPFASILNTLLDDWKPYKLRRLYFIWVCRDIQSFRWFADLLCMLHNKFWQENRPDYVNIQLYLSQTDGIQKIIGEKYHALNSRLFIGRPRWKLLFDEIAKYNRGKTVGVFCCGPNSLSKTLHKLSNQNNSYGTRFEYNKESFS

[10] = biological target: NADPH oxidase 5 (Homo sapiens) (UniProt Q96PH1); assay: compounds shifting NOX5 Amplex Red fluorescence – cell-based, HEK293-NOX5, NOX inhibitor project, primary screen (AID 1161); conditions: HEK293-NOX5, ionomycin, 45 min, higher = more signal
NADPH oxidase 5 (Homo sapiens), sequence (Q96PH1 whole entry, looked up): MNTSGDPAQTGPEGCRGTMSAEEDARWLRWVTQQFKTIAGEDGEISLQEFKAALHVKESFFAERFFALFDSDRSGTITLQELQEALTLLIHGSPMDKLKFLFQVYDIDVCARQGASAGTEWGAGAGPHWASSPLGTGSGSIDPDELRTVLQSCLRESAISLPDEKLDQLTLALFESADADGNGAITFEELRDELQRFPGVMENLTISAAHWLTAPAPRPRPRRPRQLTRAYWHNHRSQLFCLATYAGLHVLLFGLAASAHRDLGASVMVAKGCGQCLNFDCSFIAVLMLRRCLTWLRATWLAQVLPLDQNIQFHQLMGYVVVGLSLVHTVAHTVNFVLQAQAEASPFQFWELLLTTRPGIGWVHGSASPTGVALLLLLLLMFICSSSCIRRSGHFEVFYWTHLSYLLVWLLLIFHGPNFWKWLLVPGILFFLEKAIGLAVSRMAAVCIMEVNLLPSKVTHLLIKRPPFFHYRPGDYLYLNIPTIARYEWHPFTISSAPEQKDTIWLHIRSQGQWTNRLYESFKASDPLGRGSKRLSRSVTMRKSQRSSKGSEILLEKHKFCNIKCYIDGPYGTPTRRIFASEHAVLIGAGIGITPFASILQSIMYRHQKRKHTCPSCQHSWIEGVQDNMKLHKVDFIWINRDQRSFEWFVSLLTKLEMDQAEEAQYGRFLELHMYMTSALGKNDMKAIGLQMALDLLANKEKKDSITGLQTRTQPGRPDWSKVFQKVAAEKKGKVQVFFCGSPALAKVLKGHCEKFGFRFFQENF

Row | Structure (SMILES) | z-score [1] | composite z-score [2] | z-score [3] | z-score [4] | z-score [5] | z-score [6] | z-score [7] | z-score [8] | z-score [9] | z-score [10]
1 | CCc1oc(CC[C@@H](CO)NC(=O)NCCn2cc(C3(O)CCCCC3)nn2)c(C(=O)OC)c1C(=O)OC | -1.26 (inactive) | 0.0768 | 25.6 (active) | 7.39 (inactive) | 0.709 (inactive) | 1.07 (inactive) | -0.524 | -1.59 (inactive) | -0.491 (inactive) | -1.14
2 | C=CCOC(=O)[C@@H]1[C@H]2C(=O)O[C@H](c3ccccc3)[C@H](c3ccccc3)N2[C@H](c2ccc(OCCOC(=O)[C@@H]3C[C@@H]4C(=O)N[C@@H](CCCCN(C)C)C(=O)N4[C@@H]3c3ccc(O)cc3)cc2)[C@@]12C(=O)Nc1ccc(I)cc12 | -0.193 (inactive) | -0.012 | -1.43 (inactive) | 0.997 (inactive) | 3.77 (inactive) | 0.374 (inactive) | -0.381 | 1.36 (inactive) | 0.636 (inactive) | 0.167
3 | COC(=O)c1c(CC[C@@H](CO)NC(=O)N[C@@H](C)Cn2cc(C3(O)CCCCC3)nn2)oc(C(C)=O)c1C(=O)OC | -0.244 (inactive) | -0.0984 | 5.47 (inactive) | -0.319 (inactive) | 1.01 (inactive) | -1.01 (inactive) | 0.813 | -6.12 (inactive) | -2.61 (inactive) | -2.88
4 | COC(=O)c1c(CC[C@@H](CO)NC(=O)N[C@H](Cn2cc(Cc3ccccc3)nn2)C(C)C)oc(C(C)=O)c1C(=O)OC | 0.618 (inactive) | -0.101 | 1.62 (inactive) | -0.452 (inactive) | 0.695 (inactive) | -0.177 (inactive) | 1.53 | -3.91 (inactive) | -1.31 (inactive) | 0.197
5 | CC(C)(C)OC(=O)CC[C@@]12N=C(c3ccc(OCCCO)cc3)O[C@@H]1c1ccccc1N(CCS(=O)(=O)c1ccccc1)C2=O | 0.864 (inactive) | 0.334 | 30.9 (active) | 27.6 (active) | 3.49 (inactive) | 8.22 (active) | 1.84 | -0.619 (inactive) | 0.801 (inactive) | -2.14
6 | CC(C)(C)OC(=O)CC[C@]1(C(=O)O)N=C(c2ccc(OCCCO)cc2)O[C@H]1c1ccccc1N=[N+]=[N-] | 0.234 (inactive) | 1.58 | 32.9 (active) | 28.4 (active) | 0.912 (inactive) | 6.45 (inactive) | -0.466 | 0.7 (inactive) | 1.14 (inactive) | 1.31
7 | COc1ccc([C@H]2C[C@H]3C(Br)=C[C@@H]2C(=O)[C@]32CO2)cc1 | 0.834 (inactive) | -0.294 | 1.27 (inactive) | 0.581 (inactive) | 1.23 (inactive) | 0.207 (inactive) | -0.288 | -0.0817 (inactive) | 0.106 (inactive) | -0.837
8 | O=C1NC(=O)C2C1C=CC(C(O)c1ccccc1)N2Nc1ccc(Cl)cc1Cl (stereo not given) | -1.87 (inactive) | 0.93 | 5.08 (inactive) | -0.32 (inactive) | -3.3 (inactive) | -1.8 (inactive) | 0.726 | -0.169 (inactive) | -4.94 (inactive) | -2.51

Reference: PubChem BioAssay
